Consider 8 compounds from PubChem BioAssay.

Several values for one entry are separate records, joined by “and”; a condition that tells them apart may be missing. Equal values may be shown once. For some of these results: Results with a measured potency or affinity are listed apart. Activity calls are given as the source filed them.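 Rule for the calls, unless noted: active = thallium flux through the channel raised or lowered by more than 3 SD from vehicle-only wells, actives on both sides; inactive = the rest.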

Assay [1] is described as follows: blockers of polyQ-driven CASP3 activation – cell-based (AID 1583). The following applies: polyglutamine-induced caspase-3 activation, cell assay; stronger effect = higher value;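 tested at 10 µM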.
Assay [2] in a line: yeast 75Q aggregation reduction – 75Q-TubU reporter (AID 1593). Particulars: Yeast 75Q polyglutamine aggregation reporter.
A short description of assay [3]: restoration of touch response, mutant HTT neurons – whole organism, C. elegans mechanosensory neurons, N-terminal huntingtin (AID 1599). The following applies: C. elegans polyQ-huntingtin mechanosensory neurons, stronger effect = higher value.
The nature of assay [4]: blockers of cytochrome c efflux from mitochondria – biochemical, purified mitochondria (AID 1603).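 Note: mouse liver mitochondria challenged with calcium chloride; signal normalized to the plate average as 100%.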 The following applies: stronger effect = lower value.
A short description of assay [5]: polyglutamine aggregate formation blockers (AID 1604). Particulars: polyglutamine-induced protein aggregation inhibition assay; stronger effect = higher value; tested at 2.5 µM.
The nature of assay [6]: glutamate transport activators, MN-1 cells, MN-1 cell line (AID 1612).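 Note: tested at 1 µM final; 0% = mean of DMSO vehicle wells on each plate; positive means more glutamate uptake than control and negative means less.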 Particulars: MN-1 motor neuron cells, stronger effect = higher value.
Assay [7] can be described thus: 75Q-TubH aggregate inhibition, S. cerevisiae, yeast (AID 1616). The following applies: S. cerevisiae 75Q-TubH polyglutamine aggregation suppression; stronger effect = higher value.
The nature of assay [8]: compounds altering viability of human ES cells (AID 493140; call rule not given here;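 note: cells exposed to compounds for four days before counting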). The following applies: human embryonic stem cell survival screen; stronger effect = higher value.
Assay [9] has as its system Neuropilin-2 / VEGF-C interaction (human). The assay is described as follows: small molecules blocking Neuropilin-2/VEGF-C interaction – biochemical, microplate binding format, z-score (AID 743281; call rule not given here). The following applies: microplate NRP2/VEGF-C binding assay; stronger effect = lower value.
Assay [10] in a line: modulation of C. elegans fzo-1 (AID 1259413; call rule not given here;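 note: fzo-1 mutant C. elegans worms in liquid wells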). Particulars: C. elegans fzo-1 modulator screen, mean read-out; stronger effect = higher value.
Assay [11] can be described thus: galactose survival enhancers in mitochondrial complex I cybrids – cell-based, galactose medium, ATP luminescence, primary screen (AID 1645843;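 active = z-score of at least 1.8 in each of two replicates, scored against plate mean and spread of sample wells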;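 note: positive z means more ATP and so rescue of galactose-driven cybrid death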). Particulars: complex I mutant cybrid cells, 72 h, stronger effect = higher value.
The test system of assay [12] is F380Y/beta1. The assay is described as follows: BK channel mutant inhibitors and activators – cell-based, U2OS BacMam, thallium flux, beta subunits, selectivity assay, profiling panel (AID 1259406).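 Note: initial slope of Thallos dye fluorescence rise after thallium is added; log ratio against the mean of 0.3% DMSO vehicle wells on the same plate.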 The following applies: U2OS BacMam BK variants, at 30 µM.
Assay [13] concerns F380Y/beta2Delta. The assay is described as above. The following applies: U2OS BacMam BK variants, at 30 µM.
Assay [14] has as its system F380Y/beta4. The assay is described as above. Particulars: U2OS BacMam BK variants, at 30 µM.
The target of assay [15] is Calcium-activated potassium channel subunit alpha-1 (Homo sapiens) + Leucine-rich repeat-containing protein 26 (Homo sapiens) (UniProt Q12791+Q2I0M4). Described as above. Particulars: U2OS BacMam BK variants, F380Y/Slo1WT/gamma1, at 30 µM.
Calcium-activated potassium channel subunit alpha-1 (Homo sapiens) + Leucine-rich repeat-containing protein 26 (Homo sapiens), sequence (Q2I0M4 whole entry, looked up, one chain of several): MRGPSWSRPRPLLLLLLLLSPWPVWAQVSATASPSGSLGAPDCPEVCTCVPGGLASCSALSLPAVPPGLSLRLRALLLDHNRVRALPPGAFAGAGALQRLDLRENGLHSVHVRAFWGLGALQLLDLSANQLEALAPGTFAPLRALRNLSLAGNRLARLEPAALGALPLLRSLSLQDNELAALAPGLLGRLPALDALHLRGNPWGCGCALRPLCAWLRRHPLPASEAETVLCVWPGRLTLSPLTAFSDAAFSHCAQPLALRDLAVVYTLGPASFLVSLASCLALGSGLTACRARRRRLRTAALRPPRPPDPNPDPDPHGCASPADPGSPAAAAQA
The test system of assay [16] is R275C. Described as above. The following applies: U2OS BacMam BK variants, at 30 µM.
Assay [17] has as its system R275C/beta1. The assay is described as above. Particulars: U2OS BacMam BK variants, at 30 µM.
The subject of assay [18] is R275C/beta2Delta. The assay is described as above. The following applies: U2OS BacMam BK variants, at 30 µM.
The test system of assay [19] is R275C/beta4. Described as above. Particulars: U2OS BacMam BK variants, at 30 µM.
Assay [20] has as its system R275C/Slo1WT/beta2. The description is as above. The following applies: U2OS BacMam BK variants, at 30 µM.

One may read the inhibition as the change of the read-out against control, counted positive when it falls. For `CC(=O)CCCCn1c(=O)c2c(ncn2C)n(C)c1=O`, in [1], the inhibition is 49.3%. The same compound had a score in [2] of 1.37. The compound also showed a rescue above control in assay [3] of -11.6. The cytochrome c release ratio in [4] was 0.83. The compound further yielded an inhibition of aggregation in assay [5] of 60.9%. For the same compound, the glutamate uptake change in assay [6] was -0.27%. In assay [7], this compound displayed an aggregation suppression score of 1.44. Besides, the survival in assay [8] is 14.1 (inactive). The z-score in assay [9] was -0.728 (inactive); in assay [11] it was 0.465 (inactive) and 0.86 (inactive) and 0.55 (inactive). Also, the mean signal in [10] was 250 (inactive). The log fold change Tl+ flux in [12] is -0.00172 (inactive); in [13], -0.0305 (inactive); in [14] it was 0.0281 (inactive); in assay [15] it was -0.00624 (inactive); in assay [16] it was -0.0458 (inactive); in assay [17], -0.0218 (inactive). Moreover, the log fold change Tl+ flux was 0.00216 (inactive) in assay [18], -0.0339 (inactive) in assay [19] and -0.000483 (inactive) in [20].

For `CC(C)(C)NCC(O)c1cc(O)cc(O)c1` (stereo unspecified), in assay [1], the inhibition came out at 10.1%. This compound also came in with a score in [2] of 1.33. In assay [3], this compound had a rescue above control of -7.82. In addition, the cytochrome c release ratio in assay [4] is 1.15. Also, the inhibition of aggregation in [5] turned out to be 47.9%. Besides, the glutamate uptake change in [6] is 22.8%. The compound also registered an aggregation suppression score in assay [7] of 1.5. Besides, the survival in assay [8] is 21.1 (inactive). In addition, the mean signal in assay [10] is 269 (inactive). For the same compound, in assay [11], the z-score was 0.355 (inactive) and 1.03 (inactive). Further, the log fold change Tl+ flux in [12] is -0.0587 (inactive); in [13] it was 0.0185 (inactive); in [14], -0.0336 (inactive); in [15], 0.00552 (inactive); in [16] it was 0.00159 (inactive); in assay [17], -0.00541 (inactive). In addition, the values for the log fold change Tl+ flux in assay [18], in [19] and in [20] were -0.00466 (inactive), 0.00501 (inactive) and -0.0142 (inactive), respectively.

As to `CC(C)[N+](C)(CCOC(=O)C1c2ccccc2Oc2ccccc21)C(C)C`, the inhibition in assay [1] was 8.5%. In [2], this compound had a score of 0.96. Also, the rescue above control in assay [3] is 2.24. In addition, in assay [4], the cytochrome c release ratio worked out at 0.77. In [5], this compound gave an inhibition of aggregation of 58.5%. Also, the glutamate uptake change in assay [6] was -0.12%. Also, the aggregation suppression score in [7] stood at 1.09. Also, in [8], the survival was 4.92 (inactive). Besides, in assay [10], the mean signal is 251 (inactive). Further, in [11], the z-score is 0.295 (inactive) and 0.02 (inactive). The log fold change Tl+ flux in assay [12] was -0.0699 (inactive); in assay [13], 0.0277 (inactive); in assay [14], -0.0221 (inactive); in assay [15] it was -0.0355 (inactive); in assay [16] it was 0.0289 (inactive); in assay [17] it was 0.0122 (inactive). In addition, the log fold change Tl+ flux was -0.014 (inactive) in [18], -0.0395 (inactive) in [19] and -0.0246 (inactive) in assay [20].

Turning to `OC(CCN1CCCCC1)(c1ccccc1)C1CCCCC1` (stereo unspecified), the inhibition in [1] was -21%. For the same compound, the score in assay [2] amounted to 1.21. For the same compound, in assay [3], the rescue above control was determined as 1.37. Further, in assay [4], the cytochrome c release ratio was found to be 1.32. Besides, in [5], the inhibition of aggregation was 88.9%. Moreover, the glutamate uptake change in assay [6] is -20.9%. Besides, the aggregation suppression score in assay [7] stood at 1.42. Also, the survival in assay [8] was 3.42 (inactive). For the same compound, the mean signal in assay [10] is 211 (inactive). The z-score in [11] was -0.545 (inactive) and -0.525 (inactive). The log fold change Tl+ flux was 0.00768 (inactive) in assay [12]; -0.0109 (inactive) in assay [13]; 0.0698 (inactive) in [14]; -0.0285 (inactive) in [15]; -0.119 (active) in assay [16]; 0.105 (inactive) in assay [17]. Also, the log fold change Tl+ flux in [18] is -0.0882 (inactive); in [19], 0.0638 (inactive); in [20], 0.0146 (inactive).

Regarding `Cc1ccc(Cl)c(Nc2ccccc2C(=O)O)c1Cl`, the inhibition in [1] worked out at 12.9%. In addition, the score in assay [2] was found to be 0.67. In [3], the rescue above control came out at 16.6. In addition, the cytochrome c release ratio in assay [4] is 1.42. Moreover, the inhibition of aggregation in assay [5] came to 46.5%. Moreover, the glutamate uptake change in [6] is -15.8%. In addition, in assay [7], the aggregation suppression score stood at 0.94. The survival in [8] was 16.6 (inactive). Also, the mean signal in assay [10] is 249 (inactive). The z-score in assay [11] is 2.05 (inactive) and 0.72 (inactive). The log fold change Tl+ flux in [12] is 0.408 (active); in [13], 0.243 (active); in assay [14], 0.386 (active); in [15], 0.122 (active); in [16], 0.0346 (inactive); in [17], 0.34 (active). Also, the log fold change Tl+ flux in assay [18] was 0.336 (active); in [19] it was 0.266 (active); in [20] it was 0.0371 (inactive).

For `C[C@H](CS)C(=O)N1CCC[C@H]1C(=O)O`, in assay [1], the inhibition was 11.5%. In assay [2], this compound returned a score of 1.09. The compound further gave a rescue above control in [3] of -12.7. The cytochrome c release ratio in assay [4] stood at 0.82. Moreover, the inhibition of aggregation in [5] was found to be 37.2%. Besides, the glutamate uptake change in assay [6] is -3.95%. The aggregation suppression score in [7] worked out at 1.08. In addition, the mean signal in assay [10] is 261 (inactive). The z-score in [11] was 0.49 (inactive) and 0.465 (inactive) and -0.54 (inactive). The log fold change Tl+ flux in [12] was -0.0696 (inactive); in assay [13] it was 0.00669 (inactive); in [14] it was 0.0146 (inactive); in assay [15], 0.0254 (inactive); in assay [16], 0.0445 (inactive); in [17] it was -0.0207 (inactive). Further, the log fold change Tl+ flux is 0.0269 (inactive) in assay [18], -0.00777 (inactive) in assay [19] and 0.0231 (inactive) in assay [20].

Regarding `COc1ccc2cc(CCC(C)=O)ccc2c1`, the inhibition in assay [1] was 10.1%. This compound also yielded a score in assay [2] of 0.11. For the same compound, the cytochrome c release ratio in assay [4] came out at 0.7. For the same compound, in [5], the inhibition of aggregation worked out at 91.3%. In addition, in assay [6], the glutamate uptake change was found to be 13.8%. In assay [7], the aggregation suppression score stood at 0.329. In addition, the survival in assay [8] was 4.83 (inactive). Further, the mean signal in assay [10] is 213 (inactive). The z-score in assay [11] was 0.395 (inactive) and 0.51 (inactive). The log fold change Tl+ flux in [12] was -0.0534 (inactive); in [13], -0.0818 (active); in assay [14], -0.162 (active); in [15], -0.0634 (inactive); in [16] it was -0.0871 (active); in assay [17] it was -0.284 (active). Moreover, the log fold change Tl+ flux was -0.233 (active) in assay [18], -0.216 (active) in [19] and -0.0751 (inactive) in assay [20].

For `CCCN(CCC)S(=O)(=O)c1ccc(C(=O)O)cc1`, the inhibition in [1] is 2.2%. In addition, the score in assay [2] was determined as 0.68. For the same compound, the rescue above control in [3] came out at 9.13. The cytochrome c release ratio in assay [4] turned out to be 1.07. The compound further yielded an inhibition of aggregation in assay [5] of 52.4%. Further, in [6], the glutamate uptake change was -14.7%. The aggregation suppression score in assay [7] is 0.579. The survival in [8] was 6.25 (inactive). Moreover, the mean signal in assay [10] was 252 (inactive). For the same compound, in assay [11], the z-score was 0.145 (inactive). The log fold change Tl+ flux is -0.02 (inactive) in assay [12]; -0.000486 (inactive) in assay [13]; -0.0299 (inactive) in assay [14]; 0.021 (inactive) in assay [15]; -0.00526 (inactive) in assay [16]; -0.0021 (inactive) in [17]. Further, the log fold change Tl+ flux in assay [18] is -0.000317 (inactive); in [19], -0.0261 (inactive); in assay [20], 0.0366 (inactive).
